Screens deposited in PubChem by National Center for Advancing Translational Sciences (NCATS).
PI5P4Ka inh: PI5P4K alpha (human) kinase inhibition. P48426. PI5P4Kalpha enzyme, ADP-Glo luminescence, 60 min; active compounds read low. max response, %. 330,000 compounds, 1.2% hits. AID 652105; active = max response of -50% or lower; inconclusive = between -30% and -50%; inactive = -30% or higher; also: value at the top dose of about 77 µM; % is scaled to controls: 0 for no effect and ±100 for the full control effect
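qHTS, 1536-well: enzyme/substrate mix, compound by pin tool, 5 microM ATP final; RT 60 min; ADP-Glo reagents 1 (45 min) then 2 (30 min); luminescence.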
POLB inh: DNA polymerase beta (human) inhibition. P06746. Pol beta primer extension/strand displacement, fluorescence kinetic. Potency, µM (doses to about 114 µM), for inactives: top-dose activity change, negative = inhibition, most hits filed as inhibitors. 340,000 compounds, 1.3% hits. AID 485314; also: potency is read from the fitted curve at half-maximal effect; % is scaled to controls: 0 for no effect and ±100 for the full control effect
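Preincubation: enzyme (10 nM) with compound, 15 min, RT. Reaction: substrate added to 50 nM final. Reads: 0 and 10 min. Analysis: normalized, Hill fit.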
POLI inh: inhibitors of human DNA polymerase iota | Q9UNA4 | Pol iota fluorescent replication assay, 10 min | Potency, µM (titrated, usually from 115 µM), for the others: top-dose activity, negative = inhibition, usual class: inhibitors | 390,000 compounds, 1% hits; also: potency is read from the fitted curve at half-maximal effect
Target sequence (Q9UNA4 whole entry, looked up): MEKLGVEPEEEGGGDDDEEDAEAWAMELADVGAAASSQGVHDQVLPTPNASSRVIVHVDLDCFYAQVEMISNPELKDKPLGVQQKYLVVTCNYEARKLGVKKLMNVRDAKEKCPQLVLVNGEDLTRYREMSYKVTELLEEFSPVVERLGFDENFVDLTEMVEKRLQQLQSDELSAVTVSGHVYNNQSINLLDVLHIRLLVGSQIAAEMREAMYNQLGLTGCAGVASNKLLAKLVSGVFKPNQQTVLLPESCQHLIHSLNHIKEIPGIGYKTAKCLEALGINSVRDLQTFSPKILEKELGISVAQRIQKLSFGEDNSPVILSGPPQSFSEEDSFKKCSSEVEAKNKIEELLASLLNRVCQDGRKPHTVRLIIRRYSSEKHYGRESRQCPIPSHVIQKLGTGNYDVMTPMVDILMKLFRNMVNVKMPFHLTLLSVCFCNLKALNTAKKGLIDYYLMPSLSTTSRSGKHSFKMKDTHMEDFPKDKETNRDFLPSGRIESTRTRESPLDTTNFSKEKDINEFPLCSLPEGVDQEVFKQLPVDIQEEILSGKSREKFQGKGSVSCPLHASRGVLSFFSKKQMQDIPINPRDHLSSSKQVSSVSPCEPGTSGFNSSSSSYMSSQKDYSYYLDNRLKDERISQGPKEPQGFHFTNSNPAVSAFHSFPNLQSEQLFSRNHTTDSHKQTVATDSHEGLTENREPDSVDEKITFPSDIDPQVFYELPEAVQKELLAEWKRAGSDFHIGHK
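Pol iota at 10 nM preincubated 15 min with compounds at room temperature; reaction started with fluorescent substrate, 50 nM final. Fluorescence read kinetically at 0 and 10 min; buffer-only wells as negative control.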
WRN helicase inh: WRN helicase (human) inhibition; WRN helicase unwinding, fluorescent forked duplex, kinetic; Potency, µM (series often up to 114 µM), inactives show at the highest dose activity change, negative = inhibition, most hits filed as inhibitors; 360,000 compounds, 0.46% hits; also: potency is read from the fitted curve at half-maximal effect; % is scaled to controls: 0 for no effect and ±100 for the full control effect; nearly all actives have a fitted effect of over 55% in size
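Screening of the MLSMR collection measured strand separation of a quenched forked DNA duplex (100 nM) by 20 nM WRN with 2 mM ATP, all final. Compounds were preincubated with enzyme 15 min at room temperature.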
POLH inh: DNA polymerase eta (human) inhibition; Q9Y253; Potency, µM (top dose mostly 114 µM), for the others: at the highest dose activity change, negative = inhibition, usual class: inhibitors; 390,000 compounds, 1.2% hits; recombinant Pol eta, fluorescent DNA replication assay; also: potency is read from the fitted curve at half-maximal effect; % is scaled to controls: 0 for no effect and ±100 for the full control effect
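Fluorescent replication assay: 50 nM final substrate added after a 15 min room-temperature compound preincubation with 10 nM enzyme. Signal taken at 0 min and again at 10 min.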
POLK inh: inhibitors of human DNA polymerase kappa; 400,000 compounds, 0.53% hits; Potency, µM (titrated, usually from 107 µM), for inactives: top-dose activity, negative = inhibition, usual class: inhibitors; purified Pol kappa, fluorescent DNA synthesis assay, 10 min; also: potency is read from the fitted curve at half-maximal effect; % is scaled to controls: 0 for no effect and ±100 for the full control effect
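Pol kappa 10 nM + cpd, 15 min RT; start w/ substrate 50 nM final; fluorescence kinetic read, 0 and 10 min. Neg ctrl: buffer, no enzyme.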
Active calls of the source: *; ? = inconclusive; nt = no result shown; [ ] = dose if it differs, or a comment. Hits are enriched below; roughly 2.8% of the tested compounds scored in any of these assays. Unless noted, calls follow the shape of the dose curve; as a rule, active = well fitted curve in the direction sought with a large enough effect; inconclusive = small, poorly fitted or top-dose-only effect, or another doubt; inactive = no such curve, though single readings can be large; an effect the other way counts as inactive or inconclusive.

SMILES	PI5P4Ka inh	POLB inh	POLI inh	WRN helicase inh	POLH inh	POLK inh
O=C(NC1(C(F)(F)F)Oc2ccccc2O1)N1CCC2(CC1)OCCO2	nt	-2%	?	-2%	-17%	-44%
CC(C)C(=O)Nc1ccc([N+](=O)[O-])c(C(F)(F)F)c1	9	5%[57.1 µM]	-2%[58.9 µM]	3%	-6%[57.1 µM]	-3%[60.1 µM]
N[C@@H](Cn1ccc(=O)[nH]c1=O)C(=O)O	nt	nt	nt	nt	nt	-11%[60.1 µM]
C[C@]12Cc3cn4c(nc3C=C1CCC1C2CC[C@@]2(C)[C@H]1CC[C@@]2(O)C#N)nc1ccccc14 (some centres undefined)	nt	15%[57.1 µM]	4%[58.9 µM]	nt	?	?
O=C1NC(=O)C(=Cc2cc3c(cc2[N+](=O)[O-])OCO3)C(=O)N1	?	-26%	?	71µM*	-8%	-5%
COC1=C(C)C(=O)c2c(c(COC(N)=O)c3n2C[C@@H]2[C@@H]3N2C)C1=O (some centres undefined)	nt	nt	56µM*	nt	nt	?
O=C1OC(c2cc(I)c(O)c(I)c2)(c2cc(I)c(O)c(I)c2)c2ccccc21	nt	nt	nt	nt	nt	3.5µM*
COC(=O)C1=C(c2ccc(F)cc2OCc2ccccc2)C[C@@H]2CC[C@H]1N2C(=O)NCc1ccco1	-22	nt	?	-21%	45µM*	?
CCOC(=O)[C@]12Cc3ccc4ccccc4c3[C@H]1N(Cc1ccccc1)C(=O)c1ccccc12	2	nt	nt	-3%	nt	nt
C=CCc1cc(C=C2C(=O)NC(=O)NC2=O)cc(OC)c1OCc1ccc(C(=O)O)cc1	-62*	?	?	-11%	50µM*	-20%
CON(C)C(=O)Nc1ccc(Br)c(Cl)c1	nt	nt	nt	nt	nt	16%[60.1 µM]
C=C1C(=O)O[C@@H]2C[C@@H](C)[C@H]3C=CC(=O)[C@]3(O)C[C@@H]12	-2	-1%	?	-24%	32µM*	-26%
CN(C)CCN(C)CCc1ccc(Cl)c(Cl)c1	nt	nt	nt	nt	nt	5%[19.4 µM]
O=c1c2ccccc2nc(/C=C\c2ccccc2F)n1-c1ccc(O)cc1	nt	17%	?	nt	-13%	-12%[60.1 µM]
CC(C)Oc1ccc(CNC(=O)C2CCCN(S(=O)(=O)c3ccc4c(ccn4C)c3)C2)cc1 (centres undefined)	nt	-16%	32%	nt	-18%	-6%[60.1 µM]
O=C(O)c1cccc2c1NC(c1cccc([N+](=O)[O-])c1)C1CC(Sc3ccccc3[N+](=O)[O-])C(Cl)C21 (centres undefined)	-23	?	?	-32%	32µM*	?
O=C(O)CCn1cc(C=C2C(=O)NC(=S)NC2=O)c(-c2cccc(Cl)c2)n1	-86*	-17%	64%	45µM*	?	-35%
CCOC(=O)[C@]12Cc3cc(Cl)ccc3[C@H]1N(C(C)C)C(=O)c1ccccc12	-2	nt	nt	-8%	nt	nt
O=C(O[C@@H]1Cc2c(O)cc(O)cc2O[C@@H]1c1cc(O)c(O)c(O)c1)c1cc(O)c(O)c(O)c1	nt	0.45µM*	nt	nt	nt	nt
C=CCN1C(=O)NC(=O)/C(=C/c2cccn2C)C1=O	?	2%	?	-18%	0%	-9%
CCOc1ccc(N2C(=O)/C(=C\c3cccs3)C(=O)NC2=S)cc1	-64*	?	18µM*	40µM*	-15%	-9%
COc1ccc(OC)c(C(O)C(C)N)c1 (centres undefined)	2	11%	21%	6%	-14%	-8%[60.1 µM]
Cc1cccn2c(=O)c(/C=C(\C#N)c3nc4ccccc4s3)c(Oc3ccc(F)cc3)nc12	nt	?	?	nt	79µM*	-4%
C/C=C(\C)C(=O)OC1C(C)=C2C(C1OC(=O)CCCCC)C(C)(OC(C)=O)CC(OC(=O)CCC)C1(O)C2OC(=O)C1(C)O (centres undefined)	nt	25µM*	nt	nt	nt	nt
O=C1NC(=O)C(=Cc2ccc(-c3cc(Cl)ccc3[N+](=O)[O-])o2)C(=O)N1	-53*	?	?	?	?	-29%
O=[N+]([O-])c1ccc(C(c2ccc([N+](=O)[O-])cc2)c2ccc([N+](=O)[O-])cc2)cc1	4	nt	25%	-4%	-8%	-3%
CC[C@@]1(O)C(=O)OCc2c1cc1n(c2=O)-c2cc3ccccc3nc2C1	nt	nt	nt	nt	nt	5%[60.1 µM]
